D3 antag: antagonists of human D3 dopamine receptor. max response, negative = inhibition, %. AID 652054. 360,000 compounds, 2.5% hits. P35462. D3R cells, DiscoveRx beta-arrestin luminescence, antagonist mode; active compounds read low; in the data active = max response below about -50%; inconclusive = no clear call, values can overlap the other calls; also: % is scaled to controls: 0 for no effect and ±100 for the full control effect
Target sequence (P35462 whole entry, looked up): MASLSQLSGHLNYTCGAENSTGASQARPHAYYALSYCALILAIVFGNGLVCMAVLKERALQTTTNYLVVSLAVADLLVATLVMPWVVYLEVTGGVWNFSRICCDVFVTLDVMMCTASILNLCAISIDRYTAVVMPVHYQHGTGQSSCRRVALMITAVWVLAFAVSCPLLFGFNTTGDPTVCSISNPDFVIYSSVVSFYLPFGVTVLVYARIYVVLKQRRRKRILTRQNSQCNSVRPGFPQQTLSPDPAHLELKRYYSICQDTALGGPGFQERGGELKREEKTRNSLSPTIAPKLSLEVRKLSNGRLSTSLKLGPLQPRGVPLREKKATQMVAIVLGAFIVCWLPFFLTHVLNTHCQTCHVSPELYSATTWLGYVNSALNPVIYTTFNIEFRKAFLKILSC
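Cells expressing the human receptor were seeded at 1500 cells/well, incubated overnight at 37 degrees C in 5% CO2, then exposed to library compounds with dopamine controls for 90 minutes at 37 degrees C before luminescent detection.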
DT40 TDP1 CPT: DT40-hTDP1 cell growth loss with CPT; Potency, µM (series often up to 46.2 µM), for inactives: top-dose activity change, negative = growth inhibition, hits mostly inhibitors; 420,000 compounds, 12% hits; AID 686979; chicken DT40 Tdp1-/-;hTDP1 cells + 20 nM CPT, ATP luminescence, 48 h; also: potency is read from the fitted curve at half-maximal effect; % is scaled to controls: 0 for no effect and ±100 for the full control effect; nearly all actives have a fitted effect of over 55% in size
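Cell growth measured by CellTiter-Glo luminescence after a minimum 48 h, 37 C compound exposure with 20 nM CPT in Tdp1-knockout DT40 cells stably expressing hTDP1, seeded 400/well; qHTS titration format.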
DT40 TDP1 no CPT: qHTS for Inhibitors of human tyrosyl-DNA phosphodiesterase 1 (TDP1): qHTS in cells in absence of CPT; DT40 Tdp1-/- hTDP1 cells, no CPT, ATP luminescence, 48 h; Potency, µM (series often up to 46.2 µM), for the others: at the highest dose activity change, negative = growth inhibition, most hits filed as inhibitors; 420,000 compounds, 15% hits; also: potency is read from the fitted curve at half-maximal effect; % is scaled to controls: 0 for no effect and ±100 for the full control effect; nearly all actives have a fitted effect of over 55% in size
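Readout: luminescence from CellTiter-Glo after 30 min in the dark at RT. Cells: DT40 Tdp1-/- with stable hTDP1, 400/well. Exposure: compounds alone, ≥48 hr, 37 °C.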
ClpP mod: qHTS Assay for Activators of ClpP | AID 651965, 2013 | Potency, µM (highest dose often 57.5 µM), without a hit: at the highest dose activity change, negative = active | 340,000 compounds, 1.9% hits | purified B. subtilis ClpP, FRET peptide cleavage, 20 min | ATP-dependent Clp protease proteolytic subunit (Bacillus subtilis (strain 168)), P80244; active = well fitted falling curve with a large enough effect; inconclusive = small, poorly fitted or top-dose-only effect; inactive = no such curve, though single readings can be large or run the other way; also: potency is read from the fitted curve at half-maximal effect; the source files actives as falling curves though it sought activators and does not explain the sign; nearly all actives have a fitted effect of over 65% in size
Target sequence (P80244 whole entry, looked up): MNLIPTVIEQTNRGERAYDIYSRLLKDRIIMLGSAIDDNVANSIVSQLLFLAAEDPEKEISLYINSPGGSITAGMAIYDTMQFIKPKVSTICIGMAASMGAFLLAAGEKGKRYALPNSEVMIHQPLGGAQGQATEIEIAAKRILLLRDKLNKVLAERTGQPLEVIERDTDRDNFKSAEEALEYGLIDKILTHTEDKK
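ClpP 10 microg/mL final, pH 8 Tris/KCl buffer with BSA, glycerol, Tween-20; compound pinned in; FRET-FV substrate; RT 20 min; Ex320/Em430; ΔFRET vs ADEP 5.8 microM, DMSO, no enzyme.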
IL1B secr inh: inflammasome signaling inhibition, IL-1 beta readout; activity change, % at 57.5 µM; THP-1 LPS/ATP IL-1B secretion, AlphaLISA, 16 h; active compounds read low; 360,000 compounds, 4.7% hits; in the data active = activity change below about -50%; inconclusive = mostly about -30% to -49%; also: % is scaled to controls: 0 for no effect and ±100 for the full control effect
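THP-1 cells pretreated 1 hr with compounds (up to 57.5 uM final), then stimulated with LPS (250 ng/mL final) plus ATP (1.25 mM final); secreted IL-1B measured by AlphaLISA after 16 hr, decreased signal indicating inhibition.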
DRD3 agonist: activates the human D3 dopamine receptor. D3R DiscoveRx beta-arrestin cells, luminescence, 90 min. max activation, %. 410,000 compounds, 0.58% hits. AID 652048. P35462; in the data active = max activation above about 30%; also: 0% is about no effect
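Agonist-mode cell screen: cells plated at 1500/well and incubated overnight at 37 °C, then exposed to library compounds for 90 min at 37 °C. Detection reagent was added for 30–60 min at room temperature, and luminescence was read.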
* hit, by the source's call; ? = inconclusive; nt = not tested or not shown; [ ] = remark or other dose. Hits are enriched below; roughly 21% of the tested compounds scored in any of these assays. Unless noted, calls follow the shape of the dose curve; as a rule, active = well fitted inhibition curve with a large enough effect; inconclusive = small, poorly fitted or top-dose-only effect; inactive = flat fitted curve, though single readings scatter.

SMILES	D3 antag	DT40 TDP1 CPT	DT40 TDP1 no CPT	ClpP mod	IL1B secr inh	DRD3 agonist
O=C(NCc1ccccn1)[C@@H]1CCCN1C(=O)[C@@H]1CCCN1C(=O)c1cccs1	4	-2%	-21%	0%	45	-5
CCOc1ccccc1C(=O)NC(C(=O)N(C)Cc1ccc2c(c1)OCO2)C(C)C (configuration not stated)	12	18µM*	?	-20%	18	5
O=C(CN1CCN(S(=O)(=O)c2ccccc2F)CC1)Nc1ccnn1C1CCCC1	10	?	21µM*	0%	16	8
CC(C)c1cnc2c(c1SCc1ccc([N+](=O)[O-])cc1)c(=O)n(C)c(=O)n2C	nt	?	8.2µM*	-3%	nt	-9
Cc1ccc(-c2nnn(CC(=O)N(CC(=O)NC3CCCC3)c3ccccc3F)n2)o1	5	-1%	5%	nt	5	1
O=C(CCC(=O)N1CCN(c2ccc(F)cc2)CC1)c1ccc(Cl)cc1	13	?	?	-1%	0	-3
COc1cc(OC)cc(C(=O)Oc2c(CN3CCOCC3)cc(Cl)c3cccnc23)c1	-64*	?	?	nt	-6	-22
CCOc1ccc(NC(=O)C(=O)N/N=C\c2ccc(CNS(=O)(=O)c3ccccc3)o2)cc1	23	?	21µM*	-3%	80	7
O=C(Nc1ccccn1)C1CCCN(c2ncnc3c2nc2n3CCCCC2)C1 (configuration not stated)	24	?	15µM*	nt	66	13
Cc1ccc(OCCNC(=O)c2cccc(S(=O)(=O)NCc3ccccc3)c2)cc1	6	4.1µM*	4.6µM*	-9%	13	-13
COc1ccc(Cl)cc1NC(=O)CN(c1cccc(C)c1C)S(=O)(=O)c1ccccc1	nt	23µM*	23µM*	-5%	nt	0
CN(C)c1cccc2c1c(NC(=O)Nc1ccc(F)cc1F)nn2C	42	?	?	?	-53*	-3
CCN(CC)CCCNC(=O)CC1Sc2ccccc2NC1=O (configuration not stated)	-51*	0%	1%	1%	21	-1
CC1=C(C(=O)Nc2ccc(Br)cc2)C(c2ccco2)NC(=O)N1 (configuration not stated)	-20	23µM*	?	1%	11	-8
CCOC(=O)c1c(S(=O)(=O)Nc2ccccn2)c(C)n(C)c1C	8	11%	12%	0%	15	5
O=C(OCCN1CCOCC1)c1ccccc1	-13	-28%	?	?	9	-11
COc1ccc(CCNC(=O)c2cccc(S(=O)(=O)N3CCCCC3)c2)cc1	-21	?	?	nt	24	-8
N#C/C(=C\c1c[nH]c2ccc(Br)cc12)c1ccccn1	1	?	21µM*	nt	-84*	-17
CCc1cccc(CC)c1NC(=S)NCCc1ccc(O)c(O)c1	3	23µM*	?	-3%	?	17
CCn1c(CNc2ccc(Cl)cc2)nnc1SCc1ccc(C)cc1	-9	?	-27%	2%	?	0
COc1ccc(-n2cc(-c3ccc(C)cc3)[n+]3c2SCC3)cc1	14	1.5µM*	1.3µM*	?	-94*	-1
COc1cccc(CCNc2ncnc3sc(C(=O)N4CCN(C)CC4)c(C)c23)c1	nt	-6%[9.04 µM]	-40%	nt	nt	nt
CCC(=O)Nc1ccc(NCc2cccs2)cc1	-18	12%	-13%	-1%	-15	-6
Cn1cc(C(=O)NCc2ccccc2Cl)c(=O)c2cc(S(=O)(=O)N3CCCCCC3)ccc21	nt	?	?	0%	nt	6
COc1cccc(NC(=O)CSCc2nc3sc(C)c(C)c3c(=O)[nH]2)c1	28	-12%	-6%	-4%	-5	2
SMILES	D3 antag	DT40 TDP1 CPT	DT40 TDP1 no CPT	ClpP mod	IL1B secr inh	DRD3 agonist
CCCCn1nnnc1C1(C)CCC(=O)N1CC1CCCCC1 (configuration not stated)	11	-17%	-19%	1%	34	6
CCCc1cc(=O)[nH]c(SCCc2ccccc2)n1	15	-12%	-25%	2%	-2	-2
CNC(=S)N1CCN(c2c(F)cc3c(=O)c(C(=O)O)cn(C4CC4)c3c2OC)CC1C (configuration not stated)	?	?	?	28µM*	-13	-4
CC(CCc1ccc(O)cc1)N(C)CCc1ccccc1 (configuration not stated)	?	-27%	-3%	-1%	-3	-22
COc1ccc(NC(=O)CSc2ncc(-c3ccc(Cl)cc3)[nH]2)cc1OC	nt	?	15µM*	-2%	nt	1
Cc1cc(C)nc(NC(=O)c2ccc([N+](=O)[O-])o2)n1	0	?	13µM*	24%	0	5
Cc1ccc(OCC(=O)NNC(=S)NC(=O)c2cccs2)c(C)c1	25	16µM*	16µM*	1%	68	4
O=C(Cn1ncc2c3ccccc3n(Cc3ccc(Cl)cc3)c2c1=O)N1CCCCCC1	nt	13µM*	10µM*	-2%	nt	-10
CCC(C)(C)n1nnnc1C(c1ccc(C)cc1)N1CCC(C)CC1 (configuration not stated)	?	13µM*	?	0%	-5	-5
CNC1C(O)C(O[C@H]2C(O)[C@@H](OC3OC(CN)=CCC3N)[C@H](N)C[C@@H]2N)OC[C@]1(C)O (some centres not stated)	nt	0%	-2%	nt	nt	nt
CCCCc1n(CC(=O)c2ccc(Cl)cc2)c2ccccc2[n+]1C	1	6.5µM*	6.5µM*	nt	-68*	-3
Cc1ccc(C)c(S(=O)(=O)NCc2ccc(C(=O)N3CCN(C)CC3)cc2)c1	4	-22%	-12%	1%	54	4
COc1cc2c(c(OC)c1OC)-c1ccc(N(C)CC(OC)OC)c(=O)cc1[C@@H](NC(C)=O)CC2	-17	1.3µM*	0.65µM*	nt	74	-1
CS(=O)(=O)N1CCC(C(=O)Nc2ccc(Cl)c(C(F)(F)F)c2)CC1	-6	?	23µM*	0%	-11	-6
C=CC[C@@H]1/C=C(\C)C[C@H](C)C[C@H](OC)[C@H]2O[C@@](O)(C(=O)C(=O)N3CCCC[C@H]3C(=O)O[C@H](/C(C)=C/[C@@H]3CC[C@@H](O)[C@H](OC)C3)[C@H](C)[C@@H](O)CC1=O)[C@H](C)C[C@@H]2OC	nt	3.3µM*	3µM*	nt	nt	-24
COc1cc(-c2nc(C)cnc2C)cc2c1OCCN(C(=O)Cc1cc(OC)c(OC)c(OC)c1)C2	nt	9%[9.04 µM]	-5%	nt	nt	nt
